SMARCA2 act – activators of SMARCA2 function | MG213 cells, MMTV-luciferase reporter, dexamethasone, overnight | activation, % at 9.1 µM | 370,000 tested, 1% active; in the data active = activation above about 7.8%;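 also: 0% = vehicle wells and 100% = reference activator wells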
Exocytosis inh – blocks lytic granule exocytosis. TALL-104 LAMP-1 surface exposure, flow cytometry; cells stimulated with thapsigargin and PMA. inhibition, % at 10 µM. 360,000 tested, 0.66% active. AID 651702;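 active = inhibition above about 55%, limit read from the data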
PfM18AAP inh-1 – blocks P. falciparum M18 aspartyl aminopeptidase. recombinant PfM18AAP, H-Glu-NHMec fluorogenic cleavage. inhibition, % at 7.35 µM. 290,000 tested, 1.2% active;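 active = inhibition above the campaign mean inhibition over all tested compounds plus 3 SD, cut at about 28% in these data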;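 also: 0% = plate median of test compound wells and 100% = 2 mM ZnCl2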
GASC-1 inh – inhibitors of human GASC-1 (JMJD2C) demethylase | AID 2099 | GST-JMJD2C(1-420) H3K9me3 demethylation, DELFIA europium | inhibition, % at 2.35 µM | 330,000 tested, 0.069% active | Q9H3R0;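 active = more than half of a compound's replicate wells show inhibition beyond 50%, single wells judged on their own value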;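 also: signal counts dimethyl H3K9 product captured on neutravidin plate; 0% = median of DMSO wells and 100% = 0.3 times that DMSO median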
ALR H2O2 inh – inhibitors of human sulfhydryl oxidase ALR; purified ALR, DTT oxidation, H2O2 HRP-luminol luminescence; 290,000 tested, 3.8% active; P55789; inhibition, % (test concentration not listed); AID 485317;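 active = mean replicate inhibition above about 79%, with every replicate also reaching it, limit read from the data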
Target sequence (P55789 whole entry, looked up): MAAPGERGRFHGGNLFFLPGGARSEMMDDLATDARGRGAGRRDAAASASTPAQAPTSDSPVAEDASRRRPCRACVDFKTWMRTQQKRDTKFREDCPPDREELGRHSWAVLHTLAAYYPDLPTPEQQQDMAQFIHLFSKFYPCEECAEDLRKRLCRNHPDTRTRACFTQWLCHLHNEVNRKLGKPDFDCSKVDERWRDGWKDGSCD
MIN6 prolif – induces beta-cell replication in MIN6 cells. proliferation, % at 10 µM. 330,000 tested, 0.29% active. MIN6 cells proliferation, ATPlite luminescence, 48 h; cells starved in 0.2% serum; 100% = growth in 10% serum;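 active = compounds whose signal lies at least 3.5 SD above the mean of all wells on their plate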;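 also: 0% = DMSO-treated cells in low-serum medium and 100% = 10% serum control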
PfM18AAP inh-2 – PfM18AAP inhibition, confirmation. shares compounds with PfM18AAP inh-1. recombinant PfM18AAP, H-Glu-NHMec fluorogenic cleavage. inhibition, % at 7.35 µM. 2,400 tested, 28% active;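 active = mean inhibition over replicate wells above the hit cutoff set for the earlier primary screen, cut at about 29% in these data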;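 also: 0% = median of test compound wells and 100% = 2 mM ZnCl2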
CTSL1 confirm – counter-screen for PFM18AAP inhibitors: confirmation of human cathepsin L inhibitors; shares compounds with PfM18AAP inh-1; purified cathepsin L1, Z-Leu-Arg-MCA fluorescence; inhibition, % at 5.96 µM; 2,400 tested, under 10 active; AID 2178;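 active = average inhibition across replicates above the hit cutoff set in the earlier primary screen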;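 also: 0% = median of test compound wells and 100% = Z-Phe-Ala-diazomethylketone 1 µM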
Target sequence (P07711 whole entry, looked up): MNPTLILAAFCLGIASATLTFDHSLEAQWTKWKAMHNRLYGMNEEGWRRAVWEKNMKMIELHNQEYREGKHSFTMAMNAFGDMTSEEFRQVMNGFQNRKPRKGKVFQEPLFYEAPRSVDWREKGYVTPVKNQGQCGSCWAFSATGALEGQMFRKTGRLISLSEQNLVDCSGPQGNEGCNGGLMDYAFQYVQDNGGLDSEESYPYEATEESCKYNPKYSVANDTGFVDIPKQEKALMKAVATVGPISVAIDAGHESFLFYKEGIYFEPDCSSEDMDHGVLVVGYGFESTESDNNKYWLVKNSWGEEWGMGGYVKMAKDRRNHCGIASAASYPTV
Active calls of the source: *; ? = inconclusive; . = not tested or not shown. Shown are actives, neighbours in structure and some others; about 5.4% of the full set was active somewhere.

SMILES | SMARCA2 act | Exocytosis inh | PfM18AAP inh-1 | GASC-1 inh | ALR H2O2 inh | MIN6 prolif | PfM18AAP inh-2 | CTSL1 confirm
O=C(Oc1ccc(Br)cc1C(=S)N1CCOCC1)c1ccc(F)cc1 | . | -16 | 32* | -7 | 47 | 0 | -18 | 10
Nc1nncn1C(=O)c1cccs1 | -3 | 1 | 40* | 8 | 8 | -1 | 49* | -5
CCN1CCN(c2c(Cl)cccc2NC(=O)c2cccs2)CC1 | 0 | 16 | -1 | -34 | -1 | -3 | . | .
Cc1snc2sc(C(=O)c3ccc(F)cc3)c(N)c12 | 5 | -2 | 41* | 2 | -4 | 3 | -38 | 5
O=[N+]([O-])c1ccc(-c2ccn[nH]2)o1 | 1 | -3 | 40* | 12 | -18 | 1 | -44 | -9
C/C(=N\NC(=O)c1ccc2c(c1)OCO2)c1ccc2c(c1)OCO2 | 5 | -6 | -13 | -3 | . | -3 | . | .
NC(=O)CS(=O)(=O)c1ccc(Cl)cc1 | 2 | 0 | 40* | -4 | -8 | 2 | -56 | -2
COc1ccccc1/C=N/NC(=O)c1c(-c2ccccc2)noc1C | 0 | -10 | 10 | 21 | 0 | 0 | . | .
Cc1cccc(NC(=O)n2ccc3ccc(-c4ccc5cc[nH]c5c4)cc32)c1 | -4 | . | . | . | . | . | . | .
CC(C)C(=O)N(c1ccc2oc(=O)sc2c1)S(=O)(=O)c1cccs1 | 3 | 2 | 37* | 0 | 18 | -4 | -10 | 2
CC1=CC(C)(C)N(C(=O)CSc2ncn[nH]2)c2ccccc21 | -4 | 4 | 54* | -8 | -1 | 0 | -42 | 2
COC(=O)[C@]12C[C@H](CC(=O)NCc3cccc4ccccc34)C(=O)N(CCc3ccc(OC)c(OC)c3)C1=C[C@H](COCc1ccccc1)O[C@@H]2C | -2 | . | . | . | . | . | . | .
COc1cc2c(cc1NC(=O)CSc1nnc(-c3cccnc3)n1-c1ccc(Br)cc1)oc1ccccc12 | 1 | . | . | . | . | . | . | .
O=[N+]([O-])c1cc([N+](=O)[O-])c2cccnc2c1Oc1ccccc1O | -4 | -7 | 84* | 12 | 0 | . | 60* | 4
CC(C)c1ccc(S(=O)(=O)N2CCN(CC(=O)c3ccc(O)c(O)c3)CC2)cc1 | -1 | 0 | 67* | 6 | 99* | -3 | 36* | 7
CN1/C(=C\C(=O)c2cccs2)Sc2ccccc21 | 8 | -2 | 54* | -5 | 6 | -4 | -47 | -4
CC(C)CNC(=O)OCc1cn(Cc2ccccc2)nn1 | -1 | . | . | . | . | . | . | .
O=C(O)CCC(=O)Nc1sc2c(c1C(=O)Nc1ccccc1)CCCCC2 | 2 | 6 | 37* | -5 | 4 | -5 | -19 | -2
CCOC(=O)C1=NOC(C(C)=O)(C(=O)N2CCOCC2)C1 (configuration not stated) | -3 | . | . | . | . | . | . | .
CC(C)N=c1scc(-c2ccco2)n1/N=C/c1ccc(O)c(O)c1 | -1 | 20 | 45* | . | 99* | -5 | 49* | 0
CCC(=O)NCC(c1ccco1)N1CCN(c2ccc(OC)cc2)CC1 (configuration not stated) | 2 | -4 | 0 | 8 | ? | -2 | . | .
COc1ccc(-c2csc(NNC3=NCCCCC3)n2)cc1 | 2 | . | 11 | 39 | 8 | -5 | . | .
O=C(c1ccc(-c2ccc([N+](=O)[O-])cc2Cl)o1)N1CCOCC1 | -1 | 2 | 39* | -3 | -21 | -2 | -20 | 4
CC(=O)N1CCC(=NNc2ncc(C(F)(F)F)cc2Cl)CC1 | -1 | 0 | 33* | -5 | 4 | -3 | -3 | 5
CN1/C(=C/C(=O)c2cccs2)Sc2ccccc21 | 6 | 0 | 49* | 0 | 12 | -6 | -16 | 1
SMILES | SMARCA2 act | Exocytosis inh | PfM18AAP inh-1 | GASC-1 inh | ALR H2O2 inh | MIN6 prolif | PfM18AAP inh-2 | CTSL1 confirm
Cc1ccc(NC2CCCN(C(=O)c3ccc(-n4ccnc4)cc3)C2)cc1C (configuration not stated) | -2 | 4 | 10 | 18 | 62 | 0 | . | .
COCCCN1C(=O)[C@H](CC(=O)NCCCN2CCCC2=O)[C@]2(C(=O)OC)CCCCC=C12 | 3 | . | . | . | . | . | . | .
O=c1[nH]c(/C=C\c2ccc(O)c(O)c2)nc(O)c1[N+](=O)[O-] | -1 | -1 | 78* | -40 | 99* | 3 | 76* | 4
CC(=O)C1=C(O)C(=O)N(c2cccnc2)C1c1ccc(Cl)cc1 (configuration not stated) | -1 | 0 | 1 | -7 | . | -3 | . | .
COc1cccc(C(=O)n2cnnc2N)c1OC | . | -3 | 56* | -4 | 2 | -1 | 51* | -3
O=C(CCc1ccc(O)c(O)c1)N/N=C/c1cc2c(cc1[N+](=O)[O-])OCO2 | -1 | -4 | 76* | -6 | 60 | -5 | 51* | -1
CCOC(=O)C(=NCCCN(C)C)NNc1cc(C(F)(F)F)ccc1Cl | -1 | 10 | 18 | -13 | 51 | -4 | . | .
O=C(CCC(=O)N1CCc2ccccc21)N1CCc2ccccc21 | . | . | -1 | . | . | . | . | .
CC(C)C(c1nnnn1Cc1ccc(F)cc1)N1CCN(c2ccc(O)cc2)CC1 (configuration not stated) | -3 | 0 | 32* | 4 | 100* | -5 | -11 | 0
C=CCNC(=O)NC[C@@]1(C(=O)OC)CC(=O)N(C)[C@@H]1c1ccccc1 | -3 | . | . | . | . | . | . | .
CCCn1c(CCC(=O)O)ccc1-c1cccs1 | -2 | -1 | -8 | 4 | 99* | -2 | . | .
O=C(CSc1ncn[nH]1)N1N=C(c2ccc(Cl)cc2)CC1c1ccco1 (configuration not stated) | -2 | -2 | 42* | -15 | -9 | -3 | -7 | -1
COc1ccc(CN2C/C(=C/c3ccccc3)N3C(=O)C[C@@H](c4ccc5ccccc5c4)N=C23)c(OC)c1 | -4 | . | . | . | . | . | . | .
COc1cc(/C=N/N2CCN(Cc3ccc(C)cc3)CC2)cc(OC)c1O | -2 | 15 | 47* | 4 | 99* | -3 | 4 | 1
COc1cc(/C=C/c2cc(C(=O)O)c3ccccc3n2)cc(OC)c1O | 1 | -3 | 51* | 7 | 99* | -2 | 18 | 2
COC(=O)[C@@H](Cc1ccc(O)cc1)NC(=O)[C@H]1O[C@@H](n2cnc3c(=O)[nH]c(N)nc32)[C@H](O)[C@@H]1O | 2 | . | . | . | . | . | . | .
COc1ccc(C)cc1NC(=O)CN1CCN(S(=O)(=O)c2ccc(Cl)cc2)CC1 | 0 | 27 | 8 | 3 | 17 | -4 | . | .
Fc1ccccc1Cn1ccc2ccc(-c3ccc4ccn(Cc5ccccc5)c4c3)cc21 | -1 | . | . | . | . | . | . | .
CC(=O)N1CCN(c2ccc(N3CCN(Cc4ccccc4)[C@@H](C)C3)c(C)c2)[C@H](C)C1 | -5 | . | . | . | . | . | . | .
O=C(N/N=C/c1cccnc1)c1cccc(N2CCCC2=O)c1 | -1 | -3 | -8 | 5 | -10 | -3 | . | .

Screening data (PubChem BioAssay)
